The source of these data is PubChem BioAssay.

Test [1] in a line: anti-His antibody binders, primary screen, artefact control for SMM control protein annotation, biochemical, small-molecule microarray, 635 nm fluorescence (AID 1128).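 Note: score merges feature fluorescence with signal-to-noise for each printed compound spot.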 The note with it: anti-His Alexa647 antibody binding, higher = more signal.
Test [2] has as its system Human papillomavirus type 1a E7 protein (residues 1-88). Briefly: HPV1a E7 small-molecule binders, primary screen, biochemical, small-molecule microarray, residues 1-88, 635 nm (AID 1129). Conditions: small-molecule microarray binding, fluorescence 635 nm; higher = more signal.
For test [3], the target named is Focal adhesion kinase 1 (Homo sapiens) (UniProt Q05397). Briefly: small-molecule microarray binders of FAK, primary screen, biochemical, 635/667 nm fluorescence, BSA, DTT (AID 1130).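 Note: composite of spot emission at 667 nm and signal to noise over triplicate slides.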 Conditions: PTK2 binding, 635 nm fluorescence, higher = more signal.
Focal adhesion kinase 1 (Homo sapiens), sequence (Q05397 whole entry, looked up): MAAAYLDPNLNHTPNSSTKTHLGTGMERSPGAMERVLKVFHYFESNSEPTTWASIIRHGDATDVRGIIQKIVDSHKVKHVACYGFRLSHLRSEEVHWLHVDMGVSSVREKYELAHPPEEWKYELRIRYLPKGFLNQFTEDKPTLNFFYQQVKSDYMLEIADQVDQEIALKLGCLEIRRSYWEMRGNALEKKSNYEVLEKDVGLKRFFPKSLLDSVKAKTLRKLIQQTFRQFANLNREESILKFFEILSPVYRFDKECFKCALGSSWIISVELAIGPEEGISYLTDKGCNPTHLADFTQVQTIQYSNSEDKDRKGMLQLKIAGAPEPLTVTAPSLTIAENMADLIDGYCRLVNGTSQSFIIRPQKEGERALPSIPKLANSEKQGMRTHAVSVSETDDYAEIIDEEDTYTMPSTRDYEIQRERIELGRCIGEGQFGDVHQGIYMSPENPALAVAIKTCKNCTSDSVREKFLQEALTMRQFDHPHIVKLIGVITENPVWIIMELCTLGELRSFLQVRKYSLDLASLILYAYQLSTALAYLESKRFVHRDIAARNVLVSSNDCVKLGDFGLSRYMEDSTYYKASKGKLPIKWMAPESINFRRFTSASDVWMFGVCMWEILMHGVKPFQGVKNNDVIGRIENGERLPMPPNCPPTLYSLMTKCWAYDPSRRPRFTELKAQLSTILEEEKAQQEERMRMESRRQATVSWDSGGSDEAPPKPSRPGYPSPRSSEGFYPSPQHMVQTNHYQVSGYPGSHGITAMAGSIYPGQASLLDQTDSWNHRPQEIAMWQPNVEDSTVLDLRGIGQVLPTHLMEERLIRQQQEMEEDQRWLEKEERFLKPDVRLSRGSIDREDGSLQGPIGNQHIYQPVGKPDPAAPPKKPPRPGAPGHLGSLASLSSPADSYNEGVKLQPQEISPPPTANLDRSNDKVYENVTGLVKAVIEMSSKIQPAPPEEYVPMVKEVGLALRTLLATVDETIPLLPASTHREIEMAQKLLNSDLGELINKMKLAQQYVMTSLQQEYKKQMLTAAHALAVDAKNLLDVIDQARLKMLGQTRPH
For test [4], the system named is Fibrinogen (Alexa647-labelled). As to the kind of experiment: fibrinogen binders on compound microarrays, profiling panel, artefact control for SMM control-protein annotation, biochemical, small-molecule microarray, 635/667 nm fluorescence (AID 1131).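 Note: z-score merges 667 nm fluorescence with per-spot signal-to-noise over triplicate slides.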 The note with it: fibrinogen-A647 binding fluorescence, higher = more signal.
Test [5] deals with Follistatin (Homo sapiens) (UniProt P19883). Briefly: follistatin binders on small-molecule microarrays, primary screen, biochemical, small-molecule microarray, 635/667 nm fluorescence (AID 1132). Conditions: FST binding, 635 nm fluorescence, higher = more signal.
Follistatin (Homo sapiens), sequence (P19883 whole entry, looked up): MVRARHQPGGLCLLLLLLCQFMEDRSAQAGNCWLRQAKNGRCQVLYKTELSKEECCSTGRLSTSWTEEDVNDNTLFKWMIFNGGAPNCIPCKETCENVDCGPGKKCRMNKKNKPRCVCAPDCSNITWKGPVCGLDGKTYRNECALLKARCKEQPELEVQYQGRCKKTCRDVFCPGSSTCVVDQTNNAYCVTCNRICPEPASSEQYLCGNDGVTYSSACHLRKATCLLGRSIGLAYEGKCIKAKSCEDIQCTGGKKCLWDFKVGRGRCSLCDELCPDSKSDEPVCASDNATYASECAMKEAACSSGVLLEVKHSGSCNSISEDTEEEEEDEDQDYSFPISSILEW
In test [6] the target is Fibroblast growth factor 2 (Homo sapiens) (UniProt P09038). Briefly: FGF2 binders on small-molecule microarrays, primary screen, biochemical, small-molecule microarray, 635/667 nm fluorescence (AID 1133). Conditions: small-molecule microarray binding, FGF2, fluorescence 635/667; higher = more signal.
Fibroblast growth factor 2 (Homo sapiens), sequence (P09038 whole entry, looked up): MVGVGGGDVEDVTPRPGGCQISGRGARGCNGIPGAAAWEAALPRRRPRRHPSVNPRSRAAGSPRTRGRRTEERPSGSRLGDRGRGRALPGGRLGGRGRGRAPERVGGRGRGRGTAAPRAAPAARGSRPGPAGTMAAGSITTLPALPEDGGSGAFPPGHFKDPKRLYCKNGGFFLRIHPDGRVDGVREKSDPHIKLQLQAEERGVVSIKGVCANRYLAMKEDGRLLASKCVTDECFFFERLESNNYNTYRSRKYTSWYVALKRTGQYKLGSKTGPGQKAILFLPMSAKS
Test [7] is described as follows: mitochondrial membrane potential change in A549 cells, profiling panel, cell-based, JC-1 fluorescence, basal, 24 h, 100 nL (AID 1138).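 Note: A549 lung adenocarcinoma cells under basal conditions with no added stimulus; test concentration not given here.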 The note with it: higher = more signal.
The test system of another test is Lefty1. Briefly: Lefty1 binders on small-molecule microarrays, primary screen, biochemical, small-molecule microarray, 635/667 nm fluorescence (AID 1139). The note with it: small-molecule microarray binding, fluorescence 635/667; higher = more signal.
Test [8] concerns wheat germ agglutinin (Triticum aestivum), Alexa647-labelled. As to the kind of experiment: wheat germ agglutinin binders on compound microarrays, profiling panel, artefact control for SMM control-protein annotation, biochemical, small-molecule microarray, 635/667 nm fluorescence (AID 1140).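 Note: score merges 667 nm feature emission with signal to noise over triplicate slides.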 The note with it: WGA-A647 binding, 635 nm fluorescence, higher = more signal.
The target in test [9] is Luciferin 4-monooxygenase (Photinus pyralis) (UniProt P08659). As to the kind of experiment: firefly luciferase enzyme inhibitors, primary screen, biochemical, luminescence, purified enzyme, 2006 set (AID 1141).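 Note: cell-free assay with purified firefly luciferase at 100 ng per well in PBS; test concentration not given here.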 The note with it: SteadyGlo luminescence, 30 min, higher = more signal, called active from +8 up or from −8 down.
Luciferin 4-monooxygenase (Photinus pyralis), sequence (P08659 whole entry, looked up): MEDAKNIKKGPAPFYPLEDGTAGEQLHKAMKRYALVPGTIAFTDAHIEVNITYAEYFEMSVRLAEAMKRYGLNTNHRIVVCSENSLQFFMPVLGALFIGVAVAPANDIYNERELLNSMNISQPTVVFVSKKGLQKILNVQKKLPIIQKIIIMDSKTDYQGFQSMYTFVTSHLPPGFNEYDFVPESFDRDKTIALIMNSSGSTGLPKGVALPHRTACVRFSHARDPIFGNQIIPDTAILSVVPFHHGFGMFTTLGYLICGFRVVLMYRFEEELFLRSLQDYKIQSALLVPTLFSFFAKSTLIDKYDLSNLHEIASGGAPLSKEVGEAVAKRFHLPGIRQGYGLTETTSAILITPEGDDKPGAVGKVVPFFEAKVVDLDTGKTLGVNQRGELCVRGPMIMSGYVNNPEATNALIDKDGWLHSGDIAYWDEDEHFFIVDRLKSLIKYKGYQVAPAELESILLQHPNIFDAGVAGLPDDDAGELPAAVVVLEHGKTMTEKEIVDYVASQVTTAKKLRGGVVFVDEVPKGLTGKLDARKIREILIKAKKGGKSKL
For test [10], the system named is Wnt5a (protein binding on small-molecule microarray). As to the kind of experiment: Wnt5a binders on small-molecule microarray, primary screen, biophysical, 635/667 nm fluorescence (AID 1142).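 Note: fluorescence read at 667 nm with signal to noise per printed feature.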 The note with it: 635 nm fluorescence, higher = more signal.
Test [11] is described as follows: cell viability in Huh7 cells, primary screen, cytotoxicity control for HCV replication inhibitor project, CellTiter-Glo luminescence, basal, 48 h (AID 1143).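 Note: Huh7 hepatoma cells carrying a hepatitis C replication reporter with no stimulus; test concentration not given here.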 The note with it: Huh7 HCV replicon, higher = more signal, called active from +8 up or from −8 down.
A short description of test [12]: P. aeruginosa biofilm formation inhibitors, primary screen, PAO1 strain, BacTiter-Glo luminescence, LB-PBS (AID 1144). Conditions: 12 h, higher = more signal.
A short description of test [13]: CREB reporter modulators without forskolin, primary screen, cell-based, PC12, CRE-LacZ reporter, unstimulated (AID 1145). The note with it: no forskolin, luminescence, 4.5 h, higher = more signal, called active from +8 up or from −8 down.
Test [14] can be described thus: CREB reporter modulators under forskolin, primary screen, cell-based, PC12, CRE-LacZ reporter, forskolin-stimulated (AID 1146).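 Note: PC12 cells with 6xCRE LacZ reporter stimulated by forskolin 10 µM; beta-galactosidase reporter signal reflecting CREB driven transcription.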 The note with it: luminescence, 4.5 h, higher = more signal, called active from +8 up or from −8 down.
In test [15] the target is Streptavidin (Streptomyces avidinii) (UniProt P22629). As to the kind of experiment: streptavidin binders on small-molecule microarray, primary screen, artefact control for SMM compound annotation, biophysical, 635/667 nm fluorescence (AID 1147).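 Note: signal reflects streptavidin binding to arrayed compounds as a control protein.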 The note with it: streptavidin binding, higher = more signal.
Streptavidin (Streptomyces avidinii), sequence (P22629 whole entry, looked up): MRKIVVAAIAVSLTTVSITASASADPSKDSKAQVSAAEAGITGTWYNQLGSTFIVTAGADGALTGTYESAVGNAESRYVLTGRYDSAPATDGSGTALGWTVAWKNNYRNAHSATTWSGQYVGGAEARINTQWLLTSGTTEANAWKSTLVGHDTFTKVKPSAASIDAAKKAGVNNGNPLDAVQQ
Test [16] in a line: small-molecule binders of probe aInhba, primary screen, biochemical, small-molecule microarray, 635/667 nm fluorescence (AID 1148).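 Note: score merges 667nm spot fluorescence with signal-to-noise for antibody binding to printed compounds.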 The note with it: higher = more signal.
For test [17], the target named is Torsin-1A (Homo sapiens) (UniProt O14656). As to the kind of experiment: torsin A binders from cell lysate, primary screen, small-molecule microarray, wild-type, 635/667 nm (AID 1149). The note with it: COS7 hTOR1A-WT lysate, 635 nm fluorescence, higher = more signal.
Torsin-1A (Homo sapiens), sequence (O14656 whole entry, looked up): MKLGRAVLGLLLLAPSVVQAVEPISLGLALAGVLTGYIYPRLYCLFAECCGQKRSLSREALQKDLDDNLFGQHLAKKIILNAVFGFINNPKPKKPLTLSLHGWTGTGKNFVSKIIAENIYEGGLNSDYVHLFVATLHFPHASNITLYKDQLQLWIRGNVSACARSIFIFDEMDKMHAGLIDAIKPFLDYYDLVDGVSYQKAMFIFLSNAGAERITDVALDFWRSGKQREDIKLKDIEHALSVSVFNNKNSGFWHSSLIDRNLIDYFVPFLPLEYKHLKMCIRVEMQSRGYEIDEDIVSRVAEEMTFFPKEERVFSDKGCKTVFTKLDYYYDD
For test [18] the target is unchanged. As to the kind of experiment: small-molecule binders of mutant TOR1A in lysate, primary screen, cell lysate, small-molecule microarray, COS7 lysate, 635/667 nm fluorescence (AID 1150).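 Note: score pools 667 nm emission and signal to noise measuring lysate protein binding.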 The note with it: COS7 hTOR1A mutant lysate, 635 nm fluorescence, higher = more signal.
For test [19], the system named is Sonic hedgehog protein (Shh). As to the kind of experiment: small-molecule binders of Shh protein, primary screen, biochemical, small-molecule microarray, 635/667 nm fluorescence (AID 1151).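 Note: Shh protein binding to compounds spotted on small-molecule microarray slides; score combines spot fluorescence intensity with signal-to-noise across triplicate slides.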 The note with it: small-molecule microarray binding, 635 nm fluorescence; higher = more signal.

Structures are written as SMILES. Active and inactive are the calls of the source. Unless noted, the rule behind the calls is not given here.

As for `O=C1O[C@H](c2ccccc2)[C@H](c2ccccc2)N2[C@H]1[C@@H](C(=O)NC[C@H](O)c1ccccc1)[C@]1(C(=O)Nc3ccc(C#CCCO)cc31)[C@H]2c1ccccc1OCCO`, the composite z-score in test [1] amounted to 1.6; in test [2], 1.18; in test [3], 0.746; in test [4], 0.812; in test [5] it was 1.1; in test [6] it was 0.419. Moreover, the composite z-score was 1.39 with Lefty1; 0.593 in test [8]; -0.24 in test [10]; -0.0243 in test [15]; 0.0633 in test [16]; 0.898 with Torsin-1A (Homo sapiens) [17]. For the same compound, the composite z-score in the test with Torsin-1A (Homo sapiens) [18] turned out to be 1.01; in [19], 1.97. In addition, the z-score is -0.223 in [7]; 0.597 (inactive) in test [9]; -1.9 (inactive) in [11]; -0.491 (inactive) in test [12]; -0.141 (inactive) in test [13]; -0.27 (inactive) in [14].
In the case of `C/C=C/CN(C(=O)C#Cc1ccccc1)[C@H](CO[Si](C)(C)C(C)(C)C)c1ccccc1`, the composite z-score in test [1] is -1.73; in test [2] it was -0.0136; in test [3] it was -0.1; in test [4] it was -2.12; in test [5] it was -1.52; in test [6], -1.25. In addition, the composite z-score is -0.977 with Lefty1; -1.7 in test [8]; -0.515 in test [10]; -1.06 in test [15]; -0.353 in [16]; -0.724 with Torsin-1A (Homo sapiens) [17]. For the same compound, the figures for the composite z-score (with Torsin-1A (Homo sapiens) [18]; in test [19]) were -0.841 and 0.248, respectively. Besides, the z-score in test [7] was 0.2; in test [9], -0.178 (inactive); in [11], -4.31 (inactive); in test [12] it was 1.09 (inactive); in test [13], 1.94 (inactive); in test [14], -0.757 (inactive).
Turning to `O=C(NCCO)C1=C[C@H](Oc2ccccc2I)[C@@H](O)[C@H](NCc2ccc(F)cc2)C1`, the composite z-score in test [1] was -0.223; in [2] it was -1.23; in test [3], -0.279; in [4] it was -2.27; in test [5] it was 1.31; in test [6], 0.795. Also, the composite z-score in the test with Lefty1 was 1.45; in test [8], -1.25; in [10], 0.273; in [15] it was -0.743; in test [16], -0.197; with Torsin-1A (Homo sapiens) [17], 0.693. Moreover, the results for the composite z-score (with Torsin-1A (Homo sapiens) [18]; in test [19]) were 1 and 2.08, respectively. The z-score in test [7] was -0.697; in [9] it was 0.243 (inactive); in test [11], -2.8 (inactive); in [12], 0.148 (inactive); in test [13], 4.56 (inactive); in [14] it was 0.925 (inactive).
As to `NCCCC[C@@H]1NC(=O)[C@H]2C[C@@H](C(=O)NCc3ccc(F)cc3)[C@@H](c3ccc(O)cc3)N2C1=O`, the composite z-score in [1] is 2.05; in test [2], 0.969; in test [3], -0.145; in test [4], 0.165; in test [5] it was 1.32; in [6] it was 1.32. In addition, the composite z-score in the test on Lefty1 was 0.296; in test [8] it was 1.2; in [10] it was -0.0979; in [15] it was 0.829; in test [16], 0.0963; with Torsin-1A (Homo sapiens) [17], 1.18. Besides, the composite z-score with Torsin-1A (Homo sapiens) [18] was determined as 2.58; in test [19], 1.11. Besides, the z-score in test [7] is -0.724; in test [9], 0.242 (inactive); in test [11], 0.12 (inactive); in test [12] it was -0.0714 (inactive); in [13], 0.143 (inactive); in test [14] it was 0.421 (inactive).
Turning to `C#CCN=C(N)N`, the composite z-score is 0.468 in test [1]; 0.611 in test [2]; -0.0375 in test [3]; 0.802 in test [4]; 0.785 in test [5]; 0.388 in test [6]. The composite z-score with Lefty1 was 0.858; in test [8], 0.299; in test [10] it was 0.0311; in [15], 0.314; in test [16] it was 0.0797; in the test with Torsin-1A (Homo sapiens) [17], 1.7. The values for the composite z-score (with Torsin-1A (Homo sapiens) [18]; in test [19]) were 0.832 and 0.666, respectively. Moreover, the z-score in [7] was -0.317; in test [9], 0.523 (inactive); in test [11] it was -0.347 (inactive); in test [12] it was 0.214 (inactive); in test [13], -0.0247 (inactive); in [14], -0.055 (inactive).
Regarding `COc1cc2c(cc1O)C(c1ccc(CN3CCCC3)cc1)N(Cc1cccc(OC(F)(F)F)c1)CC2` (stereo not given), the composite z-score in [1] was 1.67; in test [2] it was 0.879; in test [3] it was -0.425; in [4], 0.406; in test [5], 1.22; in test [6], 0.476. The composite z-score in the test with Lefty1 is 0.242; in test [8], 0.625; in test [10] it was -0.0324; in test [15], 0.0307; in [16], -0.15; with Torsin-1A (Homo sapiens) [17], 0.47. For the same compound, the composite z-score is 1.13 in the test with Torsin-1A (Homo sapiens) [18] and 0.345 in [19]. Further, the z-score in [7] was -2.01; in test [9], -1.37 (inactive); in test [11], -5.42 (inactive); in test [12], 1.15 (inactive); in test [13], 0.0924 (inactive); in test [14] it was 0.248 (inactive).
For the compound `CCOC(=O)C[C@H]1[C@H](OC(=O)c2ccc(C(=O)c3ccccc3)cc2)[C@@H](NC(=O)c2ccc3ccccc3c2)c2cc(OCCCO)ccc2N1C(=O)c1ccc2ccccc2n1`, the composite z-score worked out at 0.565 in test [1]; 0.578 in test [2]; 0.44 in test [3]; 0.892 in test [4]; 0.331 in [5]; 0.851 in test [6]. In addition, the composite z-score was 0.704 with Lefty1; 0.0601 in test [8]; 0.289 in test [10]; 0.129 in test [15]; -0.0774 in test [16]; 0.182 with Torsin-1A (Homo sapiens) [17]. Also, the figures for the composite z-score (in the test with Torsin-1A (Homo sapiens) [18]; in test [19]) were 0.819 and 0.94, respectively. The z-score in test [7] is 2.1; in test [9], -0.818 (inactive); in test [11], 0.311 (inactive); in [12], -0.0217 (inactive); in test [13], -0.244 (inactive); in [14] it was -0.643 (inactive).
Regarding `CC#CCO[Si](C#CCCCCCC)(C(C)C)C(C)C`, the composite z-score is -0.19 in test [1]; -0.419 in [2]; -0.103 in [3]; -1.49 in test [4]; -2.99 in [5]; -2.42 in [6]. Also, the composite z-score in the test on Lefty1 was -1.93; in [8], 0.064; in test [10] it was -1.15; in test [15], -2.45; in test [16], -0.288; in the test with Torsin-1A (Homo sapiens) [17] it was -1.46. The composite z-score was -1.03 in the test with Torsin-1A (Homo sapiens) [18] and -1.62 in test [19]. For the same compound, the z-score in [7] was -0.996; in test [9], 0.944 (inactive); in [11] it was -1.03 (inactive); in test [12], -1.06 (inactive); in test [13], -0.374 (inactive); in test [14], 2.09 (inactive).
